Assay results as given in paper PMC4336329 (PLoS ONE, 2015).
The whole screen tested about 310,000 compounds, of which about 14,000 (4.5%) showed an effect of 50% or more. The effect is printed as a negative number. The list comes from a sample in which strong results are over-represented; it also holds similar structures and randomly drawn compounds.

molecular target: human ether-à-go-go-related gene (hERG) potassium channel (human, UniProt Q12809); experiment: primary screen, population patch clamp on CHO cells stably expressing hERG; higher = less effect of the substance
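Further: peak tail current of the secondary pulse compared with the same well before compound.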

Chain of human ether-à-go-go-related gene (hERG) potassium channel (Q12809 whole entry, looked up): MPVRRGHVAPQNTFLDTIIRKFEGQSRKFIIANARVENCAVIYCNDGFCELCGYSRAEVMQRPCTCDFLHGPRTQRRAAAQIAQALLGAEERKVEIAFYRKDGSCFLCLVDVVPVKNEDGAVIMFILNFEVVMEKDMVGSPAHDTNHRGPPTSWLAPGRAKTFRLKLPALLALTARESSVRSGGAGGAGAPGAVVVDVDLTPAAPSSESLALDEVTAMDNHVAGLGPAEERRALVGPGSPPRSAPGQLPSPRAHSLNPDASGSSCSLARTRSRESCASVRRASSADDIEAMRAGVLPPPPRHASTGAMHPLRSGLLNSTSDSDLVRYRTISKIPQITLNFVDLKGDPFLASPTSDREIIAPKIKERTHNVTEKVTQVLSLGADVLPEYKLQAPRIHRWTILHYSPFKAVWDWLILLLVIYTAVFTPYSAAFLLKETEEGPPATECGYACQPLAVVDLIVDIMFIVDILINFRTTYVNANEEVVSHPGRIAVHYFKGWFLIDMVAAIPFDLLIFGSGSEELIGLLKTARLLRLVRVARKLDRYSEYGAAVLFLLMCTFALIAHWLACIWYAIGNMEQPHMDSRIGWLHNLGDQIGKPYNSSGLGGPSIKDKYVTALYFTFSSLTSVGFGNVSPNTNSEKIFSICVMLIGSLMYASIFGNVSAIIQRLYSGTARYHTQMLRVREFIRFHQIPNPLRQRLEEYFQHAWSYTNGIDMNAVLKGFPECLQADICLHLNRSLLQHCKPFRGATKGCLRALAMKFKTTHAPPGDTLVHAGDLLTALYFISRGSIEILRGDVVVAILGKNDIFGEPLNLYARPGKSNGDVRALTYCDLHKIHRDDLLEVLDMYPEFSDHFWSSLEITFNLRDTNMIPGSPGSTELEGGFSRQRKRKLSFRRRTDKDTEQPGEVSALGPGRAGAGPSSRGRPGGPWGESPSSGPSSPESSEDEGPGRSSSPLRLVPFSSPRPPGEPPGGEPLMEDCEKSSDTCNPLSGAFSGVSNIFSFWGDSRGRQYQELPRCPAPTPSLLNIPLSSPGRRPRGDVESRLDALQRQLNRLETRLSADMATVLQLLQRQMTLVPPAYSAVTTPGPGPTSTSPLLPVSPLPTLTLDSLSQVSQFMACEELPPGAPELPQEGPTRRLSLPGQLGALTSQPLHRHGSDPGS

| SMILES | hERG current change (%, negative = inhibition) at 10uM [%] |
| --- | --- |
| O=C(CC(C(=O)N1CCc2ccccc21)n1ccnc1)NCc1ccccc1 (centres unmarked) | -26.5 |
| Cc1onc(-c2ccccc2Cl)c1C(=O)N1CCN(c2ncccn2)CC1 | 2.45 |
| CC(/C=N/Nc1ncc(C)c(=O)[nH]1)=C\c1ccccc1 | -53 |
| Cc1ccc(CNC(=O)CN2C(=O)COc3ccc(S(=O)(=O)N4CCCCC4)cc32)o1 | 16 |
| CCOC(=O)c1ccc(-[n+]2c(-c3ccccc3)cc(-c3ccccc3)cc2-c2ccccc2)cc1.[O-][Cl+3]([O-])([O-])[O-] | -77.9 |
| CCOCCCNC(=O)C(C)NS(=O)(=O)c1ccc(C)cc1 (centres unmarked) | 4.29 |
| CC1CC(C)CN(CC(=O)Nc2ccc(S(N)(=O)=O)cc2)C1 (centres unmarked) | 13.7 |
| O=C(NCCCn1ccnc1)c1ccc(C(F)(F)F)cc1 | -10.8 |
| CN(CC(=O)NCCC1=CCCCC1)S(=O)(=O)c1ccc2c(c1)c(=O)n(C)c(=O)n2C | -64.9 |
| CN(Cc1nc2ccccc2c(=O)[nH]1)Cc1cc(=O)oc2ccc3ccccc3c12 | -10.1 |
| CCc1ccc(NC2=NC(C(=O)NC3CCCCC3)CC(=O)N2)cc1 (centres unmarked) | 14.9 |
| Cl.OCCNc1nc(-c2ccccc2)nc2ccccc12 | 2.57 |
| Cc1ccc2nc(C)c(C)nc2c1N | 8.1 |
| Cl.OCCN1CCN(CC(O)COc2ccc3c(c2)OCO3)CC1 (centres unmarked) | 12.7 |
| CN(C)CCNc1ncnc2ccccc12.Cl | 7.66 |
| COc1ccc(N(CC(=O)NCc2ccccc2Cl)S(=O)(=O)c2c(C)n[nH]c2C)cc1 | 2.87 |
| CCOc1ccc(C(CC(=O)O)NC(=O)c2ccco2)cc1 (centres unmarked) | 11 |
| CCc1ccc(CN2CCC(n3nccc3NC(=O)c3cccc(F)c3)CC2)cc1 | -75.3 |
| O=C(Cn1c(NCCO)nc2ccccc21)N1CCN(Cc2ccccc2)CC1 | -9.47 |
| O=C(NCc1ccco1)c1ccccc1Br | 7.63 |
| N#Cc1cccc(NC(=O)CN2CCCCCC2)c1 | -10.9 |
| COc1cc(C(=O)NC(=S)NNC(=O)c2ccc3c(c2)OCO3)cc(OC)c1OC | 8.08 |
| CCCn1c(=N)n(CC(O)c2ccco2)c2ccccc21.Cl (centres unmarked) | -43.8 |
